Source: PubChem (National Center for Advancing Translational Sciences (NCATS))
FBPA Giardia inh = qHTS Assay for Inhibitors of Fructose-1,6-bisphosphate Aldolase from Giardia Lamblia; A8B2U2; AID 2451, 2010; purified Giardia FBPA; actives 0.71% (n = 290,000); Potency, µM (doses to about 59.6 µM), inactives show at the top dose activity, negative = inhibition, hits mostly inhibitors; also: potency is read from the fitted curve at half-maximal effect; % is scaled to controls: 0 for no effect and ±100 for the full control effect; nearly all actives have a fitted effect of over 55% in size
Target sequence (A8B2U2 whole entry, looked up): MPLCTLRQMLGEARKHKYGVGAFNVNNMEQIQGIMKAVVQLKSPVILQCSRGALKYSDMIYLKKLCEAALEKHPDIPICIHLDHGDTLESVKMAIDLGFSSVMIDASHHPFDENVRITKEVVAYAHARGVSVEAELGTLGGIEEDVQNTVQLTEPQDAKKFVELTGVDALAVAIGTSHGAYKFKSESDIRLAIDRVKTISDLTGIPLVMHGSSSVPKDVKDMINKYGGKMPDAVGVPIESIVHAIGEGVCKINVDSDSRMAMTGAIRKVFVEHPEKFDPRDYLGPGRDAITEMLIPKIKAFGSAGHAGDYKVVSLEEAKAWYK
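40 nM FBPA preincubated 10 min at RT with compound (up to 57.5 uM final), then substrate plus GAPDH/TPI/NAD/arsenate coupling and diaphorase/resazurin added. Fluorescence read after 20 min at RT, 525/598 nm.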
Shiga toxin inh = A qHTS for Small Molecule Inhibitors of Shiga Toxin; Vero cells, Shiga toxin protein synthesis inhibition reporter; inhibition, % at 38.7 µM; actives 9.2% (n = 290,000); AID 2315, 2010; in the data active = inhibition mostly above about 28%, no sharp cut-off; inactive = mostly below about 43%; also: 0% is about no effect
CHX counter = Cycloheximide Counterscreen for Small Molecule Inhibitors of Shiga Toxin; max response, %; cell reporter, cycloheximide protein synthesis inhibition counterscreen; AID 2314, 2010; actives 12% (n = 300,000); in the data active = max response mostly above about 13%, no sharp cut-off; inactive = mostly below about 14%; also: read at 38.3 µM for the half of the compounds with a filed dose; 0% is about no effect
Pf growth 48h = Primary qHTS for delayed death inhibitors of the malarial parasite plastid, 48 hour incubation; actives 5.9% (n = 310,000); AID 504832, 2011; Potency, µM (series often up to 28.7 µM), without a hit: at the highest dose activity change, negative = inhibition, most hits filed as inhibitors; P. falciparum luciferase growth in erythrocytes, 48 h; also: potency is read from the fitted curve at half-maximal effect; % is scaled to controls: 0 for no effect and ±100 for the full control effect
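Growth was read as firefly luciferase luminescence after a 48 h, 37 C, 5% CO2 exposure of compounds to reporter-bearing P. falciparum cultures (0.1% parasitemia, 2% hematocrit final) in Albumax-supplemented RPMI 1640.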
NS1 function inh = qHTS Assay for Inhibitors of Influenza NS1 Protein Function; actives 0.4% (n = 270,000); Potency, µM (top dose mostly 46.1 µM), inactives show at the top dose activity, positive = more growth; calls by dose curve; also: potency is read from the fitted curve at half-maximal effect; actives are rising curves; nearly all actives have a fitted effect of over 50% in size
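Growth recovery, yeast-based: influenza A NS1 expressed in S. cerevisiae causes slow growth, and suppressors are detected by OD600. The parent strain without NS1 is used as positive control.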
Pf growth 96h = Primary qHTS for delayed death inhibitors of the malarial parasite plastid, 96 hour incubation; Potency, µM (top dose mostly 28.7 µM), without a hit: top-dose activity change, negative = inhibition, hits mostly inhibitors; P. falciparum luciferase reporter growth, 96 h; actives 6.9% (n = 320,000); AID 504834, 2011; also: potency is read from the fitted curve at half-maximal effect; % is scaled to controls: 0 for no effect and ±100 for the full control effect
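Erythrocytes infected with luciferase-expressing P. falciparum were dispensed at 2% hematocrit and 0.05% parasitemia (final), then incubated with compounds 96 hours at 37 C in 5% CO2. Luminescence after detection reagent addition reported growth.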
Active calls of the source: *; ? = inconclusive; · = not tested or not shown; [ ] = dose if it differs, or a comment. Shown are actives, neighbours in structure and some others; about 21% of the full set was active somewhere. Unless noted, calls follow the shape of the dose curve; as a rule, active = well fitted curve in the direction sought with a large enough effect; inconclusive = small, poorly fitted or top-dose-only effect, or another doubt; inactive = no such curve, though single readings can be large; an effect the other way counts as inactive or inconclusive.

SMILES	FBPA Giardia inh	Shiga toxin inh	CHX counter	Pf growth 48h	NS1 function inh	Pf growth 96h
COC(=O)CC1Oc2ccc(C)cc2NC1=O (stereo unspecified)	-2.6%	17.1	7.2	·	-8.4%	9.28µM*
Cc1ccc(S(=O)(=O)Nc2cc(C(F)(F)F)ccc2N2CCOCC2)cc1C	-5.6%	2.6	-2.1	3.29µM*	18.6%	?
COc1cc(C[C@@H]2C(=O)OC[C@H]2Cc2ccc(OC)c(OC)c2)ccc1O	·	·	·	-12.5%	·	31.2%
COCCNC(=O)c1ccc(CS(=O)(=O)c2ccccc2C)o1	-7.0%	-14.1	-1.3	-19.7%[0.00184 µM]	2.3%	-15.3%
O=C(O)C1C(c2ccccc2)C(C(=O)OCc2ccco2)C1c1ccccc1 (stereo unspecified)	15.4%	-3.2	-0.9	-7.0%	-0.3%	-6.8%
CCOc1ccc2nc(NC(=O)COc3ccc(N(C)S(=O)(=O)c4ccc(C)cc4)cc3)sc2c1	1.9%	-1.8	3.1	2.33µM*	0.7%	?
CN(C)S(=O)(=O)c1nc(Cl)c2[nH]cnc2n1	·	·	·	·	-0.7%	·
Cc1nc(N)sc1C(=O)NN	-14.9%	82.0*	23.1*	74.5%	-0.4%	36.9%
O=C(CCNC(=O)C1CCN(S(=O)(=O)c2ccccc2)CC1)NCCc1cccc(F)c1	·	-6.4	-2.8	1.5%	-5.7%	?
CCCCCCOC(=O)c1ccccc1N	-0.4%	76.3	38.9*	28.1%	5.5%	·
CCOC(=O)Cc1csc(NS(=O)(=O)c2ccc(C(F)(F)F)cc2)n1	14.7%	-9.7	-4.3	-3.5%	3.3%	17.6%
CC(C)COc1ccc(C(=O)NNC(=O)c2ccc(=O)[nH]c2)cc1	·	·	·	3.5%	·	28.5%
COc1ccc(S(=O)(=O)NCC(=O)Nc2ccc3c(c2)OCCO3)cc1OC	-4.2%	-2.2	2.2	?	23.6%	-15.5%
NC(=O)C[C@H](N)c1cn([C@@H](CC(N)=O)C(=O)N2CCNCC2)nn1	·	·	·	-3.4%	·	100.8%
Nc1ncnc2c1nc(SCCO)n2Cc1ccccc1	0.6%	-16.5	-3.8	22.4%	·	-4.5%
COc1ccc(S(=O)(=O)N(C)C)cc1NCC(=O)Nc1ccc(Br)c(C)c1	-0.9%	-14.9	2.3	10.4µM*	·	?
CC1CCCC(NC(=O)CCNC(=O)c2ccc([N+](=O)[O-])cc2)C1C (stereo unspecified)	·	-13.4	-3.7	9.2%	-11.8%	24.5%
COc1ccc(CNC(=S)Nc2ccccc2Cl)cc1	?	6.8	10.0	18.6%	8.7%	-8.8%
CC(C)N(C(=O)COC(=O)c1cccc(C(=O)OCC(=O)N(C(C)C)C(C)C)n1)C(C)C	0.0%	-9.0	1.5	17.4%	·	62.8%
CCC(C)NC(=O)c1cc(C)no1 (stereo unspecified)	4.6%	18.9	-5.0	·	-0.1%	34.9%
CCOC(=O)c1c(C)nc(-c2ccccc2)nc1NC(=O)CC	1.0%	70.3*	24.1*	95.8%	?	?
C/C(=N\NC(=O)CCc1c[nH]c2ccccc12)c1ccc([N+](=O)[O-])cc1	1.4%	13.2	-3.6	-10.8%	15.5%	30.6%
CCc1cc2c(nc1CC)CCN(CC/C(C)=N/O[C@@H](C)c1cn([C@@H]3COC[C@@H]3O)nn1)C2	0.3%[12.9 µM]	·	·	·	·	·
COc1ccc2c(c1)C1=NN(/C(C)=C/C(C)=O)C(c3cccc(F)c3)C1CC2 (stereo unspecified)	?	3.6	0.7	?	3.4%	?
Cc1ccccc1-c1nccc(NCc2cccs2)n1	-9.1%	·	·	·	·	·
SMILES	FBPA Giardia inh	Shiga toxin inh	CHX counter	Pf growth 48h	NS1 function inh	Pf growth 96h
COc1ccc2c(CSc3nc4nc(C)cc(C)n4n3)cc(=O)oc2c1	4.4%	2.5	1.0	13.1µM*	-5.8%	7.7%
Cc1nnc(-c2ccccc2)c(=O)n1/N=C/c1c(O)ccc2ccccc12	6.2%	-8.2	-6.0	?	-48.1%	4.15µM*
COc1ccc(/C=N/NC(=O)c2ccccc2O)cc1COc1ccccn1	10.2%	40.7*	22.7*	-17.7%	-7.1%	0.0%
CCOc1cc2[nH]c(=O)n(CCCCCC(=O)NCc3ccco3)c(=O)c2cc1OCC	4.6%	-0.4	0.6	·	3.6%	·
O=C(NCC1COc2ccccc2O1)c1ccc(Br)s1 (stereo unspecified)	-5.2%	107.7*	23.0*	38.7%	-17.7%	38.6%
CC(C)(C)c1ccc(/C=C/C(=O)Nc2ccc3c(c2)OCCO3)cc1	-17.7%	·	·	·	·	·
CCCCN(C(=O)c1ccc(NC(=O)C(C)C)cc1)c1ccccc1	6.5%	30.8	9.4	?	-4.1%	?
Cc1cc(C)n2nc(C(=O)N/N=C/c3cccc(Cl)c3)nc2n1	0.0%	33.8	9.4*	0.0%	-4.2%	62.5%
CN1CCN(c2ccc([N+](=O)[O-])cc2NC(=O)c2ccccc2Cl)CC1	·	14.9	6.4	11.7µM*	2.5%	?
Cc1cc(NC2CCCCC2)nc(NCc2ccccc2)n1	6.2%	-18.4	-4.8	1.85µM*	-40.4%	1.47µM*
Clc1ccc(-c2cn3ccccc3n2)cc1	-9.8%	40.5*	37.2*	462.8%	-40.8%	-70.0%
COc1ccc(CNC(=O)Nc2ccccc2)cc1	0.3%	65.3*	45.3*	84.7%	-8.0%	247.3%
CN(c1cccc(Cl)c1)S(=O)(=O)c1cccc(C(=O)NN2CCOCC2)c1	·	·	·	10.9%	·	3.3%
CCOC(=O)c1cc2sccc2n1Cc1ccccc1	3.7%	6.1	-0.8	-8.9%	-11.2%	?
CC1CC(C)CN(CC(=O)c2cccs2)C1 (stereo unspecified)	-0.7%	-1.3	-1.8	3.3%	0.9%	0.0%
CCN(C(=O)COC(=O)c1cccn1C)C1CCS(=O)(=O)C1 (stereo unspecified)	11.8%	-1.2	-1.5	0.3%	·	29.2%
COC(=O)Cc1ccc(NC(=O)c2cccs2)cc1	-5.0%	81.9*	49.3*	94.0%	-33.6%	40.5%
CC(C)c1ccc(CNc2ncccn2)cc1	?	41.7*	39.5*	87.5%	-4.2%	12.1%
Cn1cc(CN2CCC(CO)CC2)c(-c2ccc(Oc3ccccc3)cc2)n1	0.0%	-2.5	-1.4	-7.1%	2.7%	23.9%
Cc1ccccc1Nc1nc(N)nc(COC(=O)c2cccn2C)n1	1.0%	68.5*	35.8*	·	-3.8%	59.5%
C=CCSC[C@@H]1Nc2cc(Cl)c(S(N)(=O)=O)cc2S(=O)(=O)N1	-21.7%[21.7 µM]	·	·	·	·	·
Oc1ccccc1C=Nc1ccccc1-c1nc2ccccc2[nH]1	2.1%	75.3*	38.3*	7.5%	-10.5%	-1.1%
COc1cccc(NC(=O)CSC2=C(C#N)C(c3ccco3)C3=C(CCCC3=O)N2)c1 (stereo unspecified)	?	92.4*	36.3*	-21.1%	-4.0%	134.0%
